# Data as given in the supplement of paper PMC10849652.
# Of roughly 7,900 targets only a part is listed; those with a hit were picked by preference. About 0.6% of all pairs of compound and target were hits. Values without a mark were called inactive.
# Tests used:
# Assay in all cases: log2 fold change, soluble protein after heating vs DMSO (PISA); higher = thermal stabilisation; K562 cells, 10 uM, 30 min; active = over 0.2 and 3.5 SD of the protein, either way, in both replicates (recomputed)
# [1] = compound: CC[C@@H]1C(=O)N(C)c2cnc(Nc3ccc(C(=O)NC4CCN(C)CC4)cc3OC)nc2N1C1CCCC1
# Procedure, shortened: (§1)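 Aliquots of K562 cells (2×10^6 cells/mL) treated with 10 μM compound for 30 min were heated for 3 min over 48°C-58°C. After pooling and extraction in PBS with 0.5% NP-40 at 4°C, soluble protein from a 21,000xg, 90 min spin was quantified by TMTpro 16plex LC-MS/MS with channel sums equalised. Thermal stability is expressed against control samples, from duplicates, as a log2 fold change.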
# volasertib = compound: CC[C@@H]1C(=O)N(C)c2cnc(Nc3ccc(C(=O)N[C@H]4CC[C@H](N5CCN(CC6CC6)CC5)CC4)cc3OC)nc2N1C(C)C [volasertib]
# Procedure, shortened: as §1
# [2] = compound: CC[C@H](C)N1C=C(C2=C(C=C(C=C21)C3=CN=C(C=C3)N4CCNCC4)C(=O)NCC5=C(C=C(NC5=O)C)C)C
# Procedure, shortened: as §1
# epoxomicin = compound: CC[C@H](C)[C@@H](C(=O)N[C@@H]([C@@H](C)O)C(=O)N[C@@H](CC(C)C)C(=O)[C@]1(CO1)C)NC(=O)[C@H]([C@@H](C)CC)N(C)C(=O)C [epoxomicin]
# Procedure, shortened: as §1
# [3] = compound: CCn1c(C(=O)N(C2CC2)C2CC2)cc2c3c(ncn3C)c(Nc3cc(C)n(C)n3)nc21
# Procedure, shortened: as §1
# [4] = compound: CCn1cc(-c2ccnc3[nH]c(-c4cccc(CN(C)C)c4)cc23)c(-c2ccc(NC(=O)N(C)C)cc2)n1
# Procedure, shortened: as §1
# [5] = compound: CN(C)CC(=O)Nc1ccc2[nH]c(=O)c3ccccc3c2c1
# Procedure, shortened: as §1
# rosiglitazone = compound: CN(CCOC1=CC=C(C=C1)C[C@H]2C(=O)NC(=O)S2)C3=CC=CC=N3 (racemic) [rosiglitazone]
# Procedure, shortened: as §1
# [6] = compound: CN1C2=C(C3=C1C(=O)N(N=C3)CC4=CC(=CC=C4)N)SC(=C2)S(=O)C
# Procedure, shortened: as §1
# [7] = compound: CN1CCC(CNc2ccc3ncc(-c4cccc(OC(F)(F)F)c4)n3n2)CC1
# Procedure, shortened: as §1
# saracatinib = compound: CN1CCN(CCOc2cc(OC3CCOCC3)c3c(Nc4c(Cl)ccc5c4OCO5)ncnc3c2)CC1 [saracatinib]
# Procedure, shortened: as §1
# sotrastaurin = compound: CN1CCN(c2nc(C3=C(c4c[nH]c5ccccc45)C(=O)NC3=O)c3ccccc3n2)CC1 [sotrastaurin]
# Procedure, shortened: as §1
# alvocidib = compound: CN1CC[C@H](c2c(O)cc(O)c3c(=O)cc(-c4ccccc4Cl)oc23)[C@H](O)C1 [alvocidib]
# Procedure, shortened: as §1
# Tubastatin A = compound: CN1CCc2c(c3ccccc3n2Cc2ccc(C(=O)NO)cc2)C1 [Tubastatin A]
# Procedure, shortened: as §1
# [8] = compound: CNC(=O)C1=CC=CC=C1NC2=NC(=NC=C2Cl)NC3=C(C=C(C=C3)N4CCOCC4)OC
# Procedure, shortened: as §1
# defactinib = compound: CNC(=O)c1ccc(Nc2ncc(C(F)(F)F)c(NCc3nccnc3N(C)S(C)(=O)=O)n2)cc1 [defactinib]
# Procedure, shortened: as §1
# rucaparib = compound: CNCc1ccc(-c2[nH]c3cc(F)cc4c3c2CCNC4=O)cc1 [rucaparib]
# Procedure, shortened: as §1
# [9] = compound: CNc1nc(-c2ccc3c(N)n[nH]c3c2)cc(N2C[C@@H](C(=O)NC3CCCCC3)CC[C@H]2C)n1
# Procedure, shortened: as §1
# encorafenib = compound: COC(=O)N[C@@H](C)CNc1nccc(-c2cn(C(C)C)nc2-c2cc(Cl)cc(NS(C)(=O)=O)c2F)n1 [encorafenib]
# Procedure, shortened: as §1
# [10] = compound: COC(=O)[C@H](CCSC)NC(=O)C1=C(C=C(C=C1)NC[C@H](CS)N)C2=CC=CC=C2
# Procedure, shortened: as §1
# Sequence of UniProt O76031 (O76031 whole entry, looked up): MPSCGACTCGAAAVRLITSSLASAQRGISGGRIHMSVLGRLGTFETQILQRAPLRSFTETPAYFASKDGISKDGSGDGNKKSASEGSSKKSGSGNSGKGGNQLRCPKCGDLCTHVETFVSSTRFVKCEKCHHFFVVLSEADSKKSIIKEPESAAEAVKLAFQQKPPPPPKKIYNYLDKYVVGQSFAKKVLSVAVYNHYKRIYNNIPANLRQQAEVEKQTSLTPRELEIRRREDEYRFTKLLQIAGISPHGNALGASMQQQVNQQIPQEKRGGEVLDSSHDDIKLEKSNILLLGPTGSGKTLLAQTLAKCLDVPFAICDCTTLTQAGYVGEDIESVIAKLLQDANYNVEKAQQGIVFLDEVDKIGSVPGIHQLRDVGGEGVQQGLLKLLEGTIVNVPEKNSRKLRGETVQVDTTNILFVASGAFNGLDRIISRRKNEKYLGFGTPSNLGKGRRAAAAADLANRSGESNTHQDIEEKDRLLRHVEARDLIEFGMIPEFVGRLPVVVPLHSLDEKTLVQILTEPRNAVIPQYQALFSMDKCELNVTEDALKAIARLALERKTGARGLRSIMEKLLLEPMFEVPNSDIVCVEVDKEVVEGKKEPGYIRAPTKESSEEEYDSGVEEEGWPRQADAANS
# Sequence of UniProt P51798 (P51798 whole entry, looked up): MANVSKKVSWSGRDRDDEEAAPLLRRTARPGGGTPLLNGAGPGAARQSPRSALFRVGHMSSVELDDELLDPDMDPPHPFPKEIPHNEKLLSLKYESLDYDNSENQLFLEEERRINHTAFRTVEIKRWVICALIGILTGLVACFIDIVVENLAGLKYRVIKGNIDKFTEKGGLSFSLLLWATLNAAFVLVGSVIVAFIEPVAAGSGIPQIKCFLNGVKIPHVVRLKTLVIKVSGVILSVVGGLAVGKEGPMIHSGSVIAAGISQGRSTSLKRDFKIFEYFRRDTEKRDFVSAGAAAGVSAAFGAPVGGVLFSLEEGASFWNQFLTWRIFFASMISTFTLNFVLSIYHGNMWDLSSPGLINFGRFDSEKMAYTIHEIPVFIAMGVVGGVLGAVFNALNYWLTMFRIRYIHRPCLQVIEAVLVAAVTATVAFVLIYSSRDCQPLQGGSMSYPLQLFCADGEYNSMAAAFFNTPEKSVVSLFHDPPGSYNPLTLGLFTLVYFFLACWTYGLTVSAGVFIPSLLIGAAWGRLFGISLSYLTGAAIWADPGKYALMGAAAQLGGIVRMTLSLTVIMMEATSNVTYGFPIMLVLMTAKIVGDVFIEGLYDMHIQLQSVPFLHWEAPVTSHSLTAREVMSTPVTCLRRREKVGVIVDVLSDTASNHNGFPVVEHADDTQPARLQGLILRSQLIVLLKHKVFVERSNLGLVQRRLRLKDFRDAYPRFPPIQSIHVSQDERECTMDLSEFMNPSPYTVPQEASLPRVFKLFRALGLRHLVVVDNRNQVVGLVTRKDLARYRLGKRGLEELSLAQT
# Sequence of UniProt Q9HAW4 (Q9HAW4 whole entry, looked up): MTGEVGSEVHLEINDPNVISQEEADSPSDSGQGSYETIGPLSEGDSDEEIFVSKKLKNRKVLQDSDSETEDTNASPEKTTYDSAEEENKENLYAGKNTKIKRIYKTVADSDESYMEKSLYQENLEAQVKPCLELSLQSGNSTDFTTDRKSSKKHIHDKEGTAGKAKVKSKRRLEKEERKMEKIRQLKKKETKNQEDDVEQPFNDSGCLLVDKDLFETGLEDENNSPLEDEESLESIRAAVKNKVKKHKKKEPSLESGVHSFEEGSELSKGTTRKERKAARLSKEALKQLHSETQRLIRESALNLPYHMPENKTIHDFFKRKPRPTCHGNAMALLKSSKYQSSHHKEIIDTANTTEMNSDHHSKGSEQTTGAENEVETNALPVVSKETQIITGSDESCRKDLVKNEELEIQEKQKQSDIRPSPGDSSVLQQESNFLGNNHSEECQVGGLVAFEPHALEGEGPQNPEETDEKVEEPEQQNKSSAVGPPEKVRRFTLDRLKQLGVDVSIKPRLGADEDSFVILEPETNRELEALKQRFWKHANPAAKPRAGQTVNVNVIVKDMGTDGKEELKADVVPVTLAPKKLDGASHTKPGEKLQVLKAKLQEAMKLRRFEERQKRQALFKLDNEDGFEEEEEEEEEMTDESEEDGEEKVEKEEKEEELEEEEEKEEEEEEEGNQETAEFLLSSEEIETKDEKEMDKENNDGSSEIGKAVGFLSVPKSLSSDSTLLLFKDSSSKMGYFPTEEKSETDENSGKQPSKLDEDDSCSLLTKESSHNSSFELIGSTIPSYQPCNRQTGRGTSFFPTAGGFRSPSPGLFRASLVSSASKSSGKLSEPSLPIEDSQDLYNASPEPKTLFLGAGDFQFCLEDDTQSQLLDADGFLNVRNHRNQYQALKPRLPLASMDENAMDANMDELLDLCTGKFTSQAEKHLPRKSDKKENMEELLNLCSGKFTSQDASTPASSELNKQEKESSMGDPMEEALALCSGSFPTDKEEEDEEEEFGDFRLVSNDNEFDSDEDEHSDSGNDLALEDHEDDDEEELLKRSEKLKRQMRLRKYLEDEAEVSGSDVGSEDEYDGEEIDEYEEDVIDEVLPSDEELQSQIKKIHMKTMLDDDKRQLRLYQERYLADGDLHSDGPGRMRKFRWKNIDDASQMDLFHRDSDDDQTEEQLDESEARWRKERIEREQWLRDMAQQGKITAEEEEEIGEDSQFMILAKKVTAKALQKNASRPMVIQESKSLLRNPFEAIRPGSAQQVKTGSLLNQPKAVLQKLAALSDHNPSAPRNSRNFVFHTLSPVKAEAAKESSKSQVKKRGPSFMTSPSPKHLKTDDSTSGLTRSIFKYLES
# Sequence of UniProt Q96SZ6 (Q96SZ6 whole entry, looked up): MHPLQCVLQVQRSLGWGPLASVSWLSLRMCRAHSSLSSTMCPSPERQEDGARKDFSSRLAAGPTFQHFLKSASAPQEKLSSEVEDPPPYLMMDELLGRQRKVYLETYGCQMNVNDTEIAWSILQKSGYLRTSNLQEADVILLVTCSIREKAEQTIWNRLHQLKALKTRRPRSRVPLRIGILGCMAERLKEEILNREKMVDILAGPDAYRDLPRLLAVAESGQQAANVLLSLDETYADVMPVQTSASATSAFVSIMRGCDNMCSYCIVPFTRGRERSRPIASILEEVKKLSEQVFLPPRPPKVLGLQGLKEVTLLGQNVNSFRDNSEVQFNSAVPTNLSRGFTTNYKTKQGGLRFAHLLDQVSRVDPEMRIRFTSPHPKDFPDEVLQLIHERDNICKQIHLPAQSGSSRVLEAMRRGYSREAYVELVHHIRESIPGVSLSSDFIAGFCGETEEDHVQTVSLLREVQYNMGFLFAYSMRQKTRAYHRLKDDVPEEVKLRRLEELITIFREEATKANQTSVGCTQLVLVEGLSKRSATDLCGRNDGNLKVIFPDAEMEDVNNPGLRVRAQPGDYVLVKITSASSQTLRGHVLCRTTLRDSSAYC
# Sequence of UniProt Q8IWV2 (Q8IWV2 whole entry, looked up): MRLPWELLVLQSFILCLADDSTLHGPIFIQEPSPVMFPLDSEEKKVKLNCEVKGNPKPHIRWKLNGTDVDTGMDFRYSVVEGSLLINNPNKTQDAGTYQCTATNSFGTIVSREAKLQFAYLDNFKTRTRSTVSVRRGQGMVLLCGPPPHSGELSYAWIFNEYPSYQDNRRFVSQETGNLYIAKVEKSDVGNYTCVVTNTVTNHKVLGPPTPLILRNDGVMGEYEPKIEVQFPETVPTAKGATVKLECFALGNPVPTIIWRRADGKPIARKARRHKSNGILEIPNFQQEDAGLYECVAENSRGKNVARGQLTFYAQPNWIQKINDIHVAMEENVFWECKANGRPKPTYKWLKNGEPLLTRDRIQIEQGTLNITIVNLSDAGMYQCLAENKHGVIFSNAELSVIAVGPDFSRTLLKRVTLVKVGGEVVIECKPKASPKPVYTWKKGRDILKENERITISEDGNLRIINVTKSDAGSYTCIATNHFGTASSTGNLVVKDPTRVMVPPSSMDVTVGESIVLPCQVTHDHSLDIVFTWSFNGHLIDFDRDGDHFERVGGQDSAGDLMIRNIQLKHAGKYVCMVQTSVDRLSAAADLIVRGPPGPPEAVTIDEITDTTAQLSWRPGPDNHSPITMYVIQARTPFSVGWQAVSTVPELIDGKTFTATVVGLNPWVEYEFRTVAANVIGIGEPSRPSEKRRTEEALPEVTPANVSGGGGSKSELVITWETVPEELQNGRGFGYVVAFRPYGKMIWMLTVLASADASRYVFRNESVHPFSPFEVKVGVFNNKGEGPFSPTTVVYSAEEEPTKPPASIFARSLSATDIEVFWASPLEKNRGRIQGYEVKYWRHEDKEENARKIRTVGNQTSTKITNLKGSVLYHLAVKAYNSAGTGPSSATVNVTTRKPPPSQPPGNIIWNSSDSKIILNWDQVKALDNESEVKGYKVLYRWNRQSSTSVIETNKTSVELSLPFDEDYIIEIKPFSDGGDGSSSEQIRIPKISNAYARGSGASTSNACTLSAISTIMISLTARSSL
# Sequence of UniProt Q9BT78 (Q9BT78 whole entry, looked up): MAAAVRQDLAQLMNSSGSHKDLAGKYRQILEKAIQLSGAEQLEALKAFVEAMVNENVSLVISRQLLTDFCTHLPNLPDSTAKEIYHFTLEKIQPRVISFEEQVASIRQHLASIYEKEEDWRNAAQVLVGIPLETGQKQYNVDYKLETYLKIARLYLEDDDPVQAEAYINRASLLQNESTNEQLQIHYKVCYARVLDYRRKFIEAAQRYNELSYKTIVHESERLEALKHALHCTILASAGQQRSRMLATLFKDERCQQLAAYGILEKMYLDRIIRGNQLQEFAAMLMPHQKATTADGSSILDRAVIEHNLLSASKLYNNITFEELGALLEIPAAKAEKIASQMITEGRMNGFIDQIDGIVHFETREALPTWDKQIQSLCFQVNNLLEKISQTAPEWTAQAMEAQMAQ
# Sequence of UniProt Q96MX0 (Q96MX0 whole entry, looked up): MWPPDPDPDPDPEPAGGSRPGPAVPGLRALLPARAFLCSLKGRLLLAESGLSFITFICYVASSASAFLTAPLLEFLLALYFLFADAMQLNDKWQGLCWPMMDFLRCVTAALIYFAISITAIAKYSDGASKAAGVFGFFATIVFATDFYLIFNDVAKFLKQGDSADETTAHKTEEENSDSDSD
Target,log2 fold change [1],log2 fold change (volasertib),log2 fold change [2],log2 fold change (epoxomicin),log2 fold change [3],log2 fold change [4],log2 fold change [5],log2 fold change (rosiglitazone),log2 fold change [6],log2 fold change [7],log2 fold change (saracatinib),log2 fold change (sotrastaurin),log2 fold change (alvocidib),log2 fold change (Tubastatin A),log2 fold change [8],log2 fold change (defactinib),log2 fold change (rucaparib),log2 fold change [9],log2 fold change (encorafenib),log2 fold change [10]
CNN2 (UniProt Q99439),-0.149,-0.354 (active),0.058,0.106,-0.044,0.03,0.023,0.063,0.012,-0.055,0.004,-0.161,-0.024,0,-0.003,-0.087,-0.008,-0.077,0.023,0
CDK5RAP1 (UniProt Q96SZ6),-0.119,-0.064,0.071,0.033,0.001,-0.086,-0.006,0.036,-0.074,-0.254 (active),0.192,0.072,-0.077,-0.238 (active),0.044,0.022,0.035,0.057,0.053,-0.048
CMTM3 (UniProt Q96MX0),0.066,-0.088,-0.061,0.075,-0.009,0.057,0.02,-0.324 (active),0.048,-0.122,-0.006,-0.01,-0.022,-0.012,-0.019,-0.096,0.129,-0.075,-0.072,0.05
COPS4 (UniProt Q9BT78),-0.045,-0.007,0.013,0.047,0.001,-0.022,0.023,0.018,-0.092,-0.007,0.028,0.008,-0.071,-0.011,-0.005,-0.015,0.004,-0.006,-0.001,-0.007
CNTN4 (UniProt Q8IWV2),-0.016,-0.14,-0.084,0.149,-0.208,-0.157,0,-0.021,-0.077,-0.102,-0.026,-0.033,-0.065,0.256,-0.225,-0.06,-0.01,-0.016,-0.082,0.004
CRK (UniProt P46108),-0.059,-0.085,0.005,0.026,0.002,-0.039,0.002,0.033,-0.028,-0.022,-0.768 (active),0,-0.032,0.092,-0.003,-0.056,-0.025,-0.006,0.021,-0.024
CLCN7 (UniProt P51798),-0.338 (active),-0.297,0.031,-0.001,-0.022,-0.047,-0.01,0.049,0.009,-1.05 (active),0.004,-0.112,0.007,-0.071,0.044,0.025,-0.052,-0.156,0.151,-0.04
CKS1B (UniProt P61024),-0.028,0.068,0.094,0.014,0.025,0.041,-0.024,-0.002,0.022,-0.006,0.06,0.059,-0.067,-0.045,-0.01,-0.054,-0.047,-0.057,0.01,-0.1
CA1 (UniProt P00915),0,-0.02,0.01,0.016,0.003,0.042,-0.002,0.045,-0.034,0.134,0.014,-0.001,-0.095,-0.013,0.009,-0.057,-0.036,-0.016,-0.002,0.004
CLPX (UniProt O76031),0.039,0.192,-0.06,-0.019,-0.03,-0.022,0.026,-0.009,-0.01,0.072,0.014,0.014,0.039,0.025,-0.016,-0.027,0.034,-0.038,-0.013,-0.01
C16orf58 (UniProt Q96GQ5),-0.055,-0.013,-0.005,0.029,0.015,-0.018,0.006,0.039,-0.037,-0.086,0.042,0.04,-0.032,-0.003,-0.005,-0.031,-0.012,-0.063,0.051,-0.02
CRLF3 (UniProt Q8IUI8),-0.085,-0.277,0.067,0,-0.069,-0.041,0.024,0.041,0.031,-0.268 (active),-0.209,-0.124,-0.161,0.054,0.051,-0.076,0.026,0.036,0.074,-0.013
CLSPN (UniProt Q9HAW4),-0.017,-0.159,-0.019,0.037,0.062,0.031,-0.048,-0.016,0.04,-0.02,0.076,0.002,-0.102,0.039,0.053,-0.183,-0.11,-0.102,0.031,0.047
COMT (UniProt P21964),0.013,0.073,0.01,-0.023,-0.021,-0.01,0.005,0.039,-0.11,0.142,-0.046,0.109,0.004,0.4 (active),0.008,-0.006,-0.018,0.029,-0.039,-0.09
CBX5 (UniProt P45973),-0.033,-0.128,0.048,-0.022,-0.034,-0.057,-0.034,-0.012,-0.121,-0.003,-0.04,-0.001,-0.115,0.078,-0.026,-0.205,-0.022,0.043,0.009,-0.012
C19orf53 (UniProt Q9UNZ5),0.205,0.412,0.045,-0.264,0.104,0.239,-0.189,-0.182,0.34,0.2,-0.069,-0.03,0.33,0.129,0.155,0.296,0.257,0.053,0.136,0.036
